Screening data (PubChem BioAssay)
An excerpt weighted towards active compounds, which were near 3.1% of everything screened.
ATG4B inh: ATG4B (human) cysteine protease inhibition. inhibition, % at 8.33 µM. 340,000 tested, 0.51% active. ATG4B cleavage of LC3-PLA2, NBD-HPC fluorescence, 1 h. AID 504462. Q9Y4P1; in the data active means inhibition above about 40%
NadD inh: blocks S. aureus nicotinate mononucleotide adenylyltransferase; purified NadD enzyme, colorimetric absorbance read-out; inhibition, % at 20 µM; 360,000 tested, 0.78% active; AID 602399; in the data active means inhibition above about 26%
Calb FLC: affects C. albicans growth with fluconazole. C. albicans CaCi-2 (fluconazole-resistant clinical isolate) + fluconazole, Alamar Blue growth, 48 h. growth inhibition, % (test concentration not listed). 300,000 tested, 0.57% active;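 active means growth inhibition above about 58% in most replicates, limit read from the data, passing the limit was not always enough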;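 further: all wells also contain fluconazole at 8 µg/ml as a sub-toxic cotreatment; 0% = median of DMSO wells and 100% = median of geldanamycin control wells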
SUMO Mot1 rescue: inhibitors of SUMOylation pathway: yeast Mot1-301 growth rescue. S. cerevisiae Mot1-301 growth rescue, ATP luminescence, 38.5C; percent above DMSO median, 100 means doubled. growth rescue, % at 18.8 µM. 320,000 tested, 1% active. AID 2716;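 active means every valid replicate shows activation above 250% relative to neutral control wells; inactive means the rest, any valid replicate at or below 250%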;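 further: OY570 slx delta 5 strain wells were the positive control but not used for scaling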
FAS TE block: FAS thioesterase (human) inhibition | inhibition, % at 15 µM | recombinant FAS-TE, OMFH fluorogenic substrate, fluorescence endpoint | 360,000 tested, 0.67% active | AID 602261 | P49327;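 active means compounds whose normalised, plate-corrected inhibition of enzyme fluorescence in the single-dose primary screen is 50% or more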;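 further: 0% = DMSO with enzyme and 100% = substrate without enzyme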
Starred values were filed as active, the others as inactive; . = no result given.

SMILES	ATG4B inh	NadD inh	Calb FLC	SUMO Mot1 rescue	FAS TE block
CSc1ccccc1NC(=O)CN(Cc1ccccc1)S(C)(=O)=O	-9.7	5.0	10.8	286.8*	-1.7
O=C(CCN1C(=O)/C(=C/C=C/c2ccccc2)SC1=S)Nc1nccs1	-1.1	41.1*	1.1	1.5	-2.4
CCOC(=O)C1(CCc2ccccc2)CCN(C(=O)CCn2cncn2)CC1	-2.1	-1.5	35.6	-10.8	-5.9
CCCC(=O)Nc1nc(C)c(-c2csc(Nc3cc(OC)ccc3OC)n2)s1	-18.0	21.8	6.6	46.2	4.1
CCN(CC)c1c(C)nc2ccc(C(=O)NCc3ccc4c(c3)OCO4)cn12	.	2.5	.	.	-0.2
CC(C)C[C@H]1CNC(=S)N1CC1CCCN1C[C@H](Cc1ccccc1)N1C[C@H](Cc2ccccc2)N(CC2CCCCC2)C1=S (some centres not stated)	.	6.5	.	.	-75.2
CCOC(=O)C1=CN(Cc2cccc(-c3cccnc3)c2)S(=O)(=O)N(C)C1C (configuration not stated)	2.1	1.5	.	.	9.2
O=C(Nc1ccc2c(c1)OCO2)c1cc(-c2ccc(O)cc2)on1	8.5	5.9	-11.3	21.8	-3.4
CC(C)c1cccc(OCCN2CCCC2)c1	4.5	-2.2	-18.2	71.8	-4.3
COc1cc(NC(=S)N2CCN(S(=O)(=O)c3ccccc3)CC2)cc(OC)c1	-10.2	-1.1	122.1*	6.1	10.2
CC(C)C[C@H]1CNC(=S)N1CC1CCCN1C[C@H](Cc1ccc(O)cc1)N1C[C@H](Cc2ccccc2)N(CC2CCCCC2)C1=S (some centres not stated)	.	27.9	.	.	-77.8
CSc1ccc(C(=O)C2CCCN(C(=O)c3ccc4c(c3)OCO4)C2)cc1 (configuration not stated)	5.3	-1.4	-3.2	-8.9	5.5
CCCCCCCn1c2c(c(=N)c3ccccc31)CCC2	6.8	16.4	80.6*	2.0	10.9
O=C(c1ccc(-n2cnnn2)cc1)N1CCOCC1	-2.9	2.6	3.3	303.2*	-12.3
O=C(O)COc1ccccc1C(Nc1cccnc1)c1cc(Cl)c2cccnc2c1O (configuration not stated)	31.0	37.2*	100.4*	.	11.4
O=C(Nc1ccc(N2CCOCC2)cc1)c1ccc(Cl)c(S(=O)(=O)N2CCCCC2)c1	11.5	10.6	.	-0.7	-2.4
Cc1ccc(S(=O)(=O)NCCc2cn3nc(C)c(C)nc3n2)cc1C	4.8	5.8	-3.1	267.4*	-5.6
O=S(=O)(c1ccc(Cl)c(Cl)c1)c1snnc1-c1ccccc1	6.8	4.9	94.8*	.	37.6
O=C(COc1ccc(Cl)cc1Br)Nc1ccncc1	-7.4	-7.1	2.6	73.3	-0.4
Cc1ccc(C(C)C)c(OCc2ccc(C(=O)N/N=C/c3ccc(O)c(O)c3)cc2)c1	0.2	33.7*	-4.1	4.0	0.9
O=C(CN1C(=O)c2ccccc2C1=O)NCCc1c[nH]c2ccc(Cl)cc12	-4.7	-2.5	-11.1	-8.8	10.4
O=C(Nc1nonc1NC(=O)c1cccs1)c1cccs1	3.6	2.1	85.0*	-6.5	0.2
O=C(/C=C/c1ccc(Br)o1)OCc1nc2ccsc2c(=O)[nH]1	15.1	53.5*	0.1	5.5	0.7
O=[N+]([O-])c1ccccc1S(=O)(=O)N1CCN(S(=O)(=O)c2ccc3c(c2)OCCO3)CC1	-2.3	2.4	.	14.6	53.2*
COc1ccc(CCNC(=O)COC(=O)c2cccs2)cc1	-14.9	-8.3	.	.	-1.4
SMILES	ATG4B inh	NadD inh	Calb FLC	SUMO Mot1 rescue	FAS TE block
COCCNC(=O)CCCn1c(=O)c2cc(OC)c(OC)cc2n(CC(=O)NCCC2=CCCCC2)c1=O	-12.5	5.1	51.1*	4.7	-4.5
CN(c1ccccc1)S(=O)(=O)c1cccc(NC(=O)c2ccc(Cl)c([N+](=O)[O-])c2)c1	-3.8	7.6	.	20.2	44.2
Cc1nn(CC(C)C)c2sc(C(=O)NC3CC(C)(C)NC(C)(C)C3)cc12	-5.4	-7.6	-2.8	188.4	-8.0
CN(C)C(CNc1ccc(C(F)(F)F)cc1[N+](=O)[O-])c1ccccc1 (configuration not stated)	-3.4	-9.1	25.3	-7.0	23.2
CCC(CC)c1nnc(NC(=O)c2cccc(S(=O)(=O)N3CCc4ccccc43)c2)s1	-23.3	9.4	2.4	-7.0	31.7
COc1ccc(NC(=O)CSCC(=O)Nc2ccccc2C(=O)N2CCCCC2)cc1	-3.6	-3.8	.	0.0	-5.6
CCO[C@@H]1OC(C(=O)NCc2ccccc2)=C[C@H](C(C)(C)C)[C@H]1CCCO	-0.7	-4.4	-1.0	-3.1	9.9
CCOc1ccc(C(=O)N[C@H](C(=O)Nc2cccc(S(=O)(=O)N3CCOCC3)c2)C(C)C)cc1	-10.0	1.0	.	.	-11.0
O=C(O)CC(C(=O)O)N1C(=O)/C(=C/c2ccc(-c3nc4ccccc4s3)o2)SC1=S (configuration not stated)	67.5*	23.3	2.5	-36.0	-2.5
CC(NC(=O)Nc1ccccc1F)C(C)(C)C (configuration not stated)	-5.8	0.6	58.4*	-8.8	-8.5
COC1CCCN(C(=O)c2cccc(OC3CCN(S(C)(=O)=O)CC3)c2)C1 (configuration not stated)	-2.6	-2.3	-1.5	-1.1	-5.9
CC1(OC(=O)c2ccco2)C(=O)C=C2C=C(c3ccsc3)OC=C2C1=O (configuration not stated)	.	.	2.2	-1.2	.
CC1=C(C(=O)N2CCOCC2)CC(CC(=O)NCCCCc2ccccc2)C(=O)N1CCC1=CCCCC1 (configuration not stated)	.	0.7	.	.	2.5
CC1(C)Cc2c(cnn2-c2ccccc2)C(=O)/C1=N\NC(=O)c1ccccc1N	-6.7	8.4	-23.4	-8.6	-1.2
O=C(Cn1cnc2cc([N+](=O)[O-])ccc2c1=O)NC1CCS(=O)(=O)C1 (configuration not stated)	-2.7	-2.4	-13.2	-6.0	4.9
CCNc1nc(N)nc(-c2cc(Cl)ccc2O)n1	20.4	-6.1	80.2*	38.7	1.2
Cc1ccc(NC(=O)CSc2nnc3c(n2)[nH]c2ccccc23)cc1	3.6	-3.4	-6.6	-9.4	-6.7
Cc1ccc(C(=O)OCC(=O)NCc2ccc3c(c2)OCO3)o1	-0.4	3.2	.	-10.6	-1.5
Cc1ccc(C)c(NC(=O)CN(C)C(=O)c2ccccc2OCc2c(C)noc2C)c1	-1.9	-0.7	.	-0.1	-3.8
COCc1c(C(=O)N/N=C(/C)c2ccc(OCc3ccccc3)cc2)nnn1-c1nonc1N	6.6	9.4	-2.2	-12.0	-2.1
O=C(/C=C/c1cc(Br)ccc1O)c1ccco1	-11.0	-5.9	93.0*	179.2	-1.6
CC(=O)c1ccc(NC(=O)c2ccc3nc(-c4ccco4)c(-c4ccco4)nc3c2)cc1	25.8	93.4*	-6.3	2.6	3.3
CC(=O)c1ccc(NC(=O)Nc2cccc3ccccc23)cc1	-6.8	-1.5	81.5*	6.4	0.4
N#CCc1ccc(NC(=O)/C=C/c2ccc([N+](=O)[O-])o2)cc1	-3.5	9.6	97.0*	.	5.6
CCN(CC)S(=O)(=O)c1ccc(OC(C)C)c(NC(=O)C2=COCCO2)c1	-5.6	-1.8	-2.0	-10.9	4.1
Cc1noc2ncnc(Sc3ccc(Br)cc3)c12	7.3	-3.8	108.3*	.	28.4
Cc1ccc(C(c2nc3ccccc3[nH]2)n2c(-c3ccccc3)nc3ccccc32)cc1 (configuration not stated)	.	5.5	.	.	-1.4
Cc1onc(-c2c(Cl)cccc2Cl)c1C(=O)Nc1nc(C(C)(C)C)cs1	-3.5	-2.1	-3.2	13.4	24.7
